Data as given in ChEMBL document CHEMBL1961873, “Compounds: GSK PKIS; Assays: Nanosyn kinase panel” (2012).

Legend:
[1] = target: Rho-associated protein kinase 1 (Homo sapiens) (UniProt Q13464); conditions: at 1 µM;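 further: reported values are mean percent inhibition of ROCK1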
[2] = target: Rho-associated protein kinase 2 (Homo sapiens) (UniProt O75116); conditions: at 0.1 µM
[3] = target: Rho-associated protein kinase 2 (Homo sapiens) (UniProt O75116); conditions: at 1 µM
[4] = target: Ribosomal protein S6 kinase alpha-1 (Homo sapiens) (UniProt Q15418); conditions: at 0.1 µM
[5] = target: Ribosomal protein S6 kinase alpha-1 (Homo sapiens) (UniProt Q15418); conditions: at 1 µM
[6] = target: Ribosomal protein S6 kinase alpha-3 (Homo sapiens) (UniProt P51812); conditions: at 0.1 µM
[7] = target: Ribosomal protein S6 kinase alpha-3 (Homo sapiens) (UniProt P51812); conditions: at 1 µM
[8] = target: Ribosomal protein S6 kinase alpha-2 (Homo sapiens) (UniProt Q15349); conditions: at 0.1 µM
[9] = target: Ribosomal protein S6 kinase alpha-2 (Homo sapiens) (UniProt Q15349); conditions: at 1 µM
[10] = target: Ribosomal protein S6 kinase alpha-6 (Homo sapiens) (UniProt Q9UK32); conditions: at 0.1 µM
[11] = target: Ribosomal protein S6 kinase alpha-6 (Homo sapiens) (UniProt Q9UK32); conditions: at 1 µM
[12] = target: T1, Serine/threonine-protein kinase Sgk1 (Homo sapiens) (UniProt O00141); conditions: at 0.1 µM
T1 sequence (whole entry): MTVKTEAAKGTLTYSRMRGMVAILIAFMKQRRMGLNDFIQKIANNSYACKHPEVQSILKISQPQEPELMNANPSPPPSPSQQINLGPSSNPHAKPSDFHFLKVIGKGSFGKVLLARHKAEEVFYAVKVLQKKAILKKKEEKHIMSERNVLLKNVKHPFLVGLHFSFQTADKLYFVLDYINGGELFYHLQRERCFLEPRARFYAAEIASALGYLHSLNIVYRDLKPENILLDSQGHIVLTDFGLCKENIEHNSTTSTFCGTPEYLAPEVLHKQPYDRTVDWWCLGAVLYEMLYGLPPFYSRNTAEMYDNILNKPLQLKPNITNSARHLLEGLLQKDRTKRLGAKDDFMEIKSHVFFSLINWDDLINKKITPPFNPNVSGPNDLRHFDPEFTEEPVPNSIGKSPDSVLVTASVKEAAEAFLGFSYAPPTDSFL

[13] = target: T1, Serine/threonine-protein kinase Sgk1 (Homo sapiens); conditions: at 1 µM
[14] = target: T2, Serine/threonine-protein kinase Sgk2 (Homo sapiens) (UniProt Q9HBY8); conditions: at 0.1 µM
T2 sequence (whole entry): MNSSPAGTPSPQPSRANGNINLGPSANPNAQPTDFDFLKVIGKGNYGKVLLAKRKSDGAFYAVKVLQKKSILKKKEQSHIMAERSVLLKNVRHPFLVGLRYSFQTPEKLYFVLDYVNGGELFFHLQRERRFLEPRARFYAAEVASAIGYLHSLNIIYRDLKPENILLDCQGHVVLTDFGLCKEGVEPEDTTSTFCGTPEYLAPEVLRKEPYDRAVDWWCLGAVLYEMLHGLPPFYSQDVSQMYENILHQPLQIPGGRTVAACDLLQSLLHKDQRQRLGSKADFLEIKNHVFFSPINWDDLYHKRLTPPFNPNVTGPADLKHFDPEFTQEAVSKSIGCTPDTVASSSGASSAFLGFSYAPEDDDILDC

[15] = target: T2, Serine/threonine-protein kinase Sgk2 (Homo sapiens); conditions: at 1 µM
[16] = target: T3, Serine/threonine-protein kinase Sgk3 (Homo sapiens) (UniProt Q96BR1); conditions: at 0.1 µM
T3 sequence (whole entry): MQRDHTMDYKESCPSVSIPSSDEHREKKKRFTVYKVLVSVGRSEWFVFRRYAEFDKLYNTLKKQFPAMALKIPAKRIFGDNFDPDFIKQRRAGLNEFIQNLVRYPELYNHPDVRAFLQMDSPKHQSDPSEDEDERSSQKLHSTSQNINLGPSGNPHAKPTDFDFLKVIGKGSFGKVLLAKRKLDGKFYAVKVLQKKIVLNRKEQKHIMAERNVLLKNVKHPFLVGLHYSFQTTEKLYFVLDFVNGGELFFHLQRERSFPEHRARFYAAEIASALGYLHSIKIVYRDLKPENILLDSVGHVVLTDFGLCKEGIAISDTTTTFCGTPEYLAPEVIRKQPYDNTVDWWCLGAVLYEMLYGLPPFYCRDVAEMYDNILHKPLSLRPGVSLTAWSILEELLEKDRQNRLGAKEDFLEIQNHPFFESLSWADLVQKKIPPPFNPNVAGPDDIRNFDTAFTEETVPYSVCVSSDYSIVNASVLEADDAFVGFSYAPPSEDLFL

[17] = target: T3, Serine/threonine-protein kinase Sgk3 (Homo sapiens); conditions: at 1 µM
[18] = target: 5'-AMP-activated protein kinase catalytic subunit alpha-1 (Homo sapiens) (UniProt Q13131); conditions: at 0.1 µM
[19] = target: 5'-AMP-activated protein kinase catalytic subunit alpha-1 (Homo sapiens) (UniProt Q13131); conditions: at 1 µM
[20] = target: 5'-AMP-activated protein kinase catalytic subunit alpha-2 (Homo sapiens) (UniProt P54646); conditions: at 0.1 µM;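 further: mean inhibition measured on the AMPK complex of alpha2, beta1 and gamma1 subunits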
Chain of 5'-AMP-activated protein kinase catalytic subunit alpha-2 (Homo sapiens) (P54646 whole entry, looked up): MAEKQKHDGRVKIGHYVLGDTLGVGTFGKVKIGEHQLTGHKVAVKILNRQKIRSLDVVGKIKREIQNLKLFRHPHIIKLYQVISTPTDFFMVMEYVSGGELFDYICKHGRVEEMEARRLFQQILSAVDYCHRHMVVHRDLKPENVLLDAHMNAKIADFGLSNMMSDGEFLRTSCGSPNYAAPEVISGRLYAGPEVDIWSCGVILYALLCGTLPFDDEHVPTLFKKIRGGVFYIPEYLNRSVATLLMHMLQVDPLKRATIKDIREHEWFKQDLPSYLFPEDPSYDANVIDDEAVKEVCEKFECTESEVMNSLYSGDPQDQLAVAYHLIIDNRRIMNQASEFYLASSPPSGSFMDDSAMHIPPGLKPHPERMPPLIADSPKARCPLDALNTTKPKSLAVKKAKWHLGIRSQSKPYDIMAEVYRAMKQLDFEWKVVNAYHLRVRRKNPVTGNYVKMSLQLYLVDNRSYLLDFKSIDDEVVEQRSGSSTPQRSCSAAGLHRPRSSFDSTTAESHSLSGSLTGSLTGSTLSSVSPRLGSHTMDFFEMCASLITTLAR

Chain of Rho-associated protein kinase 2 (Homo sapiens) (O75116 whole entry, looked up): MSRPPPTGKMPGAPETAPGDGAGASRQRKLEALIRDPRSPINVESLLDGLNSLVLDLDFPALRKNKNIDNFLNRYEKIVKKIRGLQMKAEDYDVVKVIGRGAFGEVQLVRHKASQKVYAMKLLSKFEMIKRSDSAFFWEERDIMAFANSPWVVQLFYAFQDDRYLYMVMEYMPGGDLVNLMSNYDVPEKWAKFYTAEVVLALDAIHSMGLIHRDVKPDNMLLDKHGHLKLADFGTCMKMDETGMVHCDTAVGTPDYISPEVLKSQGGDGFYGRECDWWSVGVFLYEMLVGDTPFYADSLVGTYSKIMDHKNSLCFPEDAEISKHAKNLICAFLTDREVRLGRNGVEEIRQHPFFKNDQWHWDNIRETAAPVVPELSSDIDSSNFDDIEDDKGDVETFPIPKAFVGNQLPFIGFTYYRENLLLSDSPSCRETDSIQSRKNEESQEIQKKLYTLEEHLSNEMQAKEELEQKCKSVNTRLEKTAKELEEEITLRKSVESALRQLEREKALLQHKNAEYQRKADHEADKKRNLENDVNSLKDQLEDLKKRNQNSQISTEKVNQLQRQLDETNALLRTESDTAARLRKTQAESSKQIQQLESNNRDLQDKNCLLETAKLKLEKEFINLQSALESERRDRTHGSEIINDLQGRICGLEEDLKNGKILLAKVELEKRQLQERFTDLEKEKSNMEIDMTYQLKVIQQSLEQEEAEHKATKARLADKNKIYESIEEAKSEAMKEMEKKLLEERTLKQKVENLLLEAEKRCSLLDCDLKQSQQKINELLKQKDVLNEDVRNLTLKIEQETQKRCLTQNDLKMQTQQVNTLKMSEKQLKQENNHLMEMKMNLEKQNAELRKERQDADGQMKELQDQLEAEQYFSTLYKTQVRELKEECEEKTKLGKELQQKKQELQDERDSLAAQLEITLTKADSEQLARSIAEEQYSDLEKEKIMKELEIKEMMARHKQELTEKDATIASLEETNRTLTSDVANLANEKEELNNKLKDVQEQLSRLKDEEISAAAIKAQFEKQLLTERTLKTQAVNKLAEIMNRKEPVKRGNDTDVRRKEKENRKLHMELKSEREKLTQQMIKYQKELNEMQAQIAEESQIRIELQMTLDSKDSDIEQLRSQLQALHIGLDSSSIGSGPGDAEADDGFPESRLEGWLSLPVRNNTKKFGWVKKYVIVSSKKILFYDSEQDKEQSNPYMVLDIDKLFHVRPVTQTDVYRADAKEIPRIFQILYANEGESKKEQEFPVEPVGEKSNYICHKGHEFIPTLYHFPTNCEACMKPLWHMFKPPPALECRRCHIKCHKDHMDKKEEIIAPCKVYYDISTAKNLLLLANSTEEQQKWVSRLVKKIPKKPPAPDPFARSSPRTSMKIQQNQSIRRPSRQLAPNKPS
Chain of Ribosomal protein S6 kinase alpha-2 (Homo sapiens) (Q15349 whole entry): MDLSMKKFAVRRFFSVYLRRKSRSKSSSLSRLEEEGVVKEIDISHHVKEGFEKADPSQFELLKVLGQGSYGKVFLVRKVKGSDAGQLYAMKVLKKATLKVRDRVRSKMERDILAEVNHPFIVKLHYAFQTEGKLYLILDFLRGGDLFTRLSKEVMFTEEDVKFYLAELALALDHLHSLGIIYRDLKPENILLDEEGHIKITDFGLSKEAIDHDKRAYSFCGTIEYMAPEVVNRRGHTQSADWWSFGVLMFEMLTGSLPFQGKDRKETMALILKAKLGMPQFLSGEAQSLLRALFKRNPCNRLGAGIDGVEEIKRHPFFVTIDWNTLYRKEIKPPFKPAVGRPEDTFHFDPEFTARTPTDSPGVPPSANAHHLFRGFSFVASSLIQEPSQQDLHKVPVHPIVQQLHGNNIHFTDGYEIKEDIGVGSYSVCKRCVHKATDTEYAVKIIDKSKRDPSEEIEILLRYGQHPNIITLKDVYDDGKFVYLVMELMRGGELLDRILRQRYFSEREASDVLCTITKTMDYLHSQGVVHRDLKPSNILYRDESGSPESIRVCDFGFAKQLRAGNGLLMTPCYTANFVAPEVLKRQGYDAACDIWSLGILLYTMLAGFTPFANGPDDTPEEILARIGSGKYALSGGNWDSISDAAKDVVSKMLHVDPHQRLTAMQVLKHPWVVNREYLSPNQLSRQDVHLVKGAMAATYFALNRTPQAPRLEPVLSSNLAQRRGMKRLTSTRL
Chain of Ribosomal protein S6 kinase alpha-1 (Homo sapiens) (Q15418 whole entry): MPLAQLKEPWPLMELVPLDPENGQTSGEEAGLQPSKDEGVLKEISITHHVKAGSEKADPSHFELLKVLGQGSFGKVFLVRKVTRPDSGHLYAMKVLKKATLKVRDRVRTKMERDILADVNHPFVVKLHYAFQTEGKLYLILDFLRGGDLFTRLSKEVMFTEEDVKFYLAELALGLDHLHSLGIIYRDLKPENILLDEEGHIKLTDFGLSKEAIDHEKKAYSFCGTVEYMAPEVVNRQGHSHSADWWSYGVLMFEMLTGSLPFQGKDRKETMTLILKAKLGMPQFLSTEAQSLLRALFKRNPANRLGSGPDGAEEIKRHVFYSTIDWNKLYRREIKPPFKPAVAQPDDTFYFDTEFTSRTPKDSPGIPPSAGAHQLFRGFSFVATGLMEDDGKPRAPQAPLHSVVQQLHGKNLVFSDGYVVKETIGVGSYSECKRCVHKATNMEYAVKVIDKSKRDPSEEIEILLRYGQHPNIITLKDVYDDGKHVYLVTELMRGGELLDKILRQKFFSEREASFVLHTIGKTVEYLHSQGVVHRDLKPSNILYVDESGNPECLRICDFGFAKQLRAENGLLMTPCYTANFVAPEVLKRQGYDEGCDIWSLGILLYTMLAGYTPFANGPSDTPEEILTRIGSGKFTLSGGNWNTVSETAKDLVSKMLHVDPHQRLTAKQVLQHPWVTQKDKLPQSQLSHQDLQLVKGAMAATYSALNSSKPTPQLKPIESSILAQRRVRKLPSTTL
Chain of Ribosomal protein S6 kinase alpha-6 (Homo sapiens) (Q9UK32 whole entry): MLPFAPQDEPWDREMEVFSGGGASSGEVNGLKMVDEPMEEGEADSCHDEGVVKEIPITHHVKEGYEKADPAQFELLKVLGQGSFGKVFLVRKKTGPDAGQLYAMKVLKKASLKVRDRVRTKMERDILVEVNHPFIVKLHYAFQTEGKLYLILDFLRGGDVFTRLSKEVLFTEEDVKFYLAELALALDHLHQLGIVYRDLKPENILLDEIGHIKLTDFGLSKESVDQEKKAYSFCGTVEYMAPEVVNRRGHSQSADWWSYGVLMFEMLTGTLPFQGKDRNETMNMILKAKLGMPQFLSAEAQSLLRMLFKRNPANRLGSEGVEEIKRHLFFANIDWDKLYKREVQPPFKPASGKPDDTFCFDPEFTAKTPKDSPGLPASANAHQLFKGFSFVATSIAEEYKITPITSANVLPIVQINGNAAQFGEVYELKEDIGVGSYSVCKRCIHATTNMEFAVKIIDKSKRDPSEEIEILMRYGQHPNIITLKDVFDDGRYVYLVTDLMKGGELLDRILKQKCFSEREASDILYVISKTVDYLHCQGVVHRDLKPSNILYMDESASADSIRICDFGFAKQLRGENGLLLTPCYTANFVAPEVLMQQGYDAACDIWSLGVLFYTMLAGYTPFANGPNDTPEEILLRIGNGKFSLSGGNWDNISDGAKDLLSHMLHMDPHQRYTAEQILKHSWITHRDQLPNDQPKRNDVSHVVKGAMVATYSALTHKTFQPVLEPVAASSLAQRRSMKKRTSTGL
Chain of Ribosomal protein S6 kinase alpha-3 (Homo sapiens) (P51812 whole entry): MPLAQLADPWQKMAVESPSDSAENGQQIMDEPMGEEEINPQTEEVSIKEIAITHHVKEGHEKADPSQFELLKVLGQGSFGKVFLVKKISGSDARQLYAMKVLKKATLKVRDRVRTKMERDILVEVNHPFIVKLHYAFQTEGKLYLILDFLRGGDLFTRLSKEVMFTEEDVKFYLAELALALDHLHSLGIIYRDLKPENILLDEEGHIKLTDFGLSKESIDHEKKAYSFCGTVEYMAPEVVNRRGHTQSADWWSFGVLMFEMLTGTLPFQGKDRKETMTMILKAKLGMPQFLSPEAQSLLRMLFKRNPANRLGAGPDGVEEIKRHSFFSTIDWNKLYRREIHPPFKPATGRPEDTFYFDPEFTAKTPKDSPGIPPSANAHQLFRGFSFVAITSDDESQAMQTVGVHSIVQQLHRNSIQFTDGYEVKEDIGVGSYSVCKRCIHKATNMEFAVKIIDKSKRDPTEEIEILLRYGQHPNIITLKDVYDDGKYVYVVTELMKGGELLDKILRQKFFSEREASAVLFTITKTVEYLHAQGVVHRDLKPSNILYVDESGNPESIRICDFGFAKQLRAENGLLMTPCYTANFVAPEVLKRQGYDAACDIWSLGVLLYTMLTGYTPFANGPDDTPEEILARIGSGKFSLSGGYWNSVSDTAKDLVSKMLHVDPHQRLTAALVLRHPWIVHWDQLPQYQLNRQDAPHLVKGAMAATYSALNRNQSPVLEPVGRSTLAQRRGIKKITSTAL

Row | Compound | inhibition [1] | inhibition [2] | inhibition [3] | inhibition [4] | inhibition [5] | inhibition [6] | inhibition [7] | inhibition [8] | inhibition [9] | inhibition [10] | inhibition [11] | inhibition [12] | inhibition [13] | inhibition [14] | inhibition [15] | inhibition [16] | inhibition [17] | inhibition [18] | inhibition [19] | inhibition [20]
1 | NC(=O)c1cccc(Nc2nccc(Nc3cccc(F)c3)n2)c1 | 0.46% | 0.51% | 1.52% | -1.2% | 1.35% | 0.35% | 1.16% | 1.27% | 1.94% | 1.27% | 6.03% | 0.89% | -0.08% | 3.63% | 3.3% | 0.73% | -1.45% | -0.48% | 3.96% | 1.99%
2 | CN(c1ccc(NC(=O)Nc2ccc(OC(F)(F)F)cc2)cc1)c1ccnc(Nc2cccc(S(N)(=O)=O)c2)n1 | 1.61% | -0.23% | 3.48% | 0.06% | 0.25% | -0.29% | -0.29% | 1.62% | 2.2% | -0.26% | -0.89% | 2.63% | 1.43% | 3.27% | 4.82% | 7.71% | 2.44% | 0.3% | 1.3% | -1.16%
3 | COc1cccc(-n2ncc3c(N/N=C/c4ccc(S(C)(=O)=O)cc4)ncnc32)c1 | 1.16% | 1.71% | 1.85% | 1.45% | 0.53% | 1.53% | 0.98% | 1.87% | 4.48% | 0.99% | 3.2% | 3.81% | 10.1% | 6.74% | 4.33% | -0.55% | 2.6% | 1.41% | 2% | 3.56%
4 | CCn1c(-c2nonc2N)nc2c(C#CC(C)(C)O)nc(OCCNC)cc21 | 4.86% | 3.51% | 5.7% | 0.22% | 4.86% | 1.84% | 5.57% | 3.02% | 7.49% | 0.98% | 2.45% | 1.88% | 2.66% | 2.29% | 4.48% | 2.71% | 13.9% | 2.74% | 8.37% | 4.37%
5 | CCCN1CCCC(c2ccc(Nc3nc(Nc4cc(F)ccc4C(N)=O)c4cc[nH]c4n3)c(OC)c2)C1 (stereo not given) | 67.7% | 27.2% | 71.3% | 35.1% | 72.5% | 22.6% | 40.2% | 9.15% | 38% | 19.7% | 54.1% | 3.79% | 4.78% | 1.44% | 6.37% | 4.46% | 0.16% | 6.07% | 20.3% | 4.5%
6 | NS(=O)(=O)c1cccc(-c2cc3ccncc3cc2OCc2ccccc2)c1 | 2.75% | 2.25% | 2.26% | 1.02% | 2.9% | 0.82% | 2.13% | 2.81% | 2.38% | 2.55% | 3.01% | 3.46% | 3.63% | 5.08% | 6.91% | 9.81% | 1.63% | 4.1% | 5.8% | -0.75%
7 | CC(C)c1ccc2c(c1)NC(=O)/C2=N/Nc1ccc(S(N)(=O)=O)cc1 | -1.28% | -1.58% | -0.82% | 0.52% | 0.63% | -0.56% | 2.05% | 1% | 2.15% | -0.83% | 0.17% | 0.54% | 0.73% | 5.31% | -4.03% | 4.97% | -1.88% | -0.83% | 0.29% | 1.03%
8 | N#Cc1c(NC(=O)c2ccccc2F)sc2c1CCCC2 | 0.92% | -0.61% | 0.55% | 0.59% | 1.03% | 0.77% | 2.33% | -0.49% | 0.67% | -0.24% | 0.41% | 0.71% | 0.65% | -4.27% | -5.49% | -2.68% | -2.69% | -0.84% | 0.73% | 1.26%
9 | COc1ccc2ncnc(Nc3ccc(OCc4ccccc4)cc3)c2c1 | -0.47% | 1.37% | 1.27% | 0.33% | 0.98% | 1.83% | 1.15% | 0.9% | 0.99% | 1.03% | 0.55% | 0.21% | 4.55% | -1.08% | -0.13% | 2.62% | 2.59% | 2.15% | 1.44% | 0.53%
10 | NC(=O)c1sc(-n2cnc3ccccc32)cc1OCc1ccccc1Br | 3.15% | 2.13% | 3.77% | 1.32% | 3.02% | 1.56% | 2.97% | 3.5% | 4.96% | 2.09% | 5.17% | 2.26% | 2.46% | 4.32% | 4.07% | 1.99% | 2.42% | 2.42% | 4.09% | 7.19%
11 | COc1cccc(-n2nc(C)c3c(N/N=C(\C)c4ccncc4)ncnc32)c1 | -1.87% | -0.57% | -1.33% | -1.25% | -0.11% | 0.34% | 1.55% | 1.45% | 0.23% | -0.47% | 0.03% | -0.15% | 0.8% | 1.28% | 5.85% | 0.38% | 0.52% | -0.66% | 0.55% | 2.15%
12 | COC(=O)c1cncc(/C=C/c2c(C)cc(O)cc2C)c1 | 1.27% | 3.8% | 5.21% | 2.26% | 4.95% | 1.3% | 2.62% | 2.03% | 2.47% | 1.66% | 6.87% | 3.1% | 4.65% | 3.28% | 2.28% | 2.89% | 4.83% | 2.38% | 5.18% | 0.21%
